From PubChem BioAssay
Active and inactive are the calls of the source. No rule for the calls is given here.

These molecules were tested against Pantothenate synthetase (Mycobacterium tuberculosis (strain ATCC 25618 / H37Rv)) (UniProt P9WIL5) (assay: Recombinant Mtb pantothenate synthetase (PanC) inhibitors, coupled enzyme, confirmatory (AID 375;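 also: 0% = full reaction with vehicle and 100% = no enzyme background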)). Details: coupled enzyme assay; at 10 µM, stronger effect = higher value.
Sequence of Pantothenate synthetase (Mycobacterium tuberculosis (strain ATCC 25618 / H37Rv)) (P9WIL5 whole entry, looked up): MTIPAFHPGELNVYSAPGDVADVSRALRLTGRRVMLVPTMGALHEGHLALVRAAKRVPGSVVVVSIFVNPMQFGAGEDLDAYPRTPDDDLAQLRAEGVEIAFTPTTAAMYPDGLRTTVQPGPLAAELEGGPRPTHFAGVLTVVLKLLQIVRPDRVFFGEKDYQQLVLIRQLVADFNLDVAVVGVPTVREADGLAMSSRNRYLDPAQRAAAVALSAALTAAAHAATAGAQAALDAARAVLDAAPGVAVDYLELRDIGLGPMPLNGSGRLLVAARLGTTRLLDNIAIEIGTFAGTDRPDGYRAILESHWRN

| Compound | inhibition |
| --- | --- |
| CC(=O)Nc1ccccc1O | 9% (inactive) |
| Clc1ccc(Cn2ncc3c(NCc4cccnc4)ncnc32)cc1 | 0% (inactive) |
| Cc1nn(-c2nc3ccccc3[nH]2)c(N)c1-c1ccccc1 | 8% (inactive) |
| CCCn1c(NC(=O)C2COc3ccccc3O2)nc2ccccc21 (stereo not given) | 0% (inactive) |
| CC(C)(C)NC(=O)CSc1nnc(-c2ccccn2)n1-c1ccccc1 | 0% (inactive) |
| CN(C)S(=O)(=O)Nc1ccccc1C(N)=O | 0% (inactive) |
| COc1ccccc1C1N(c2ccc(F)cc2)C(=O)C2CCCN21 (stereo not given) | 0% (inactive) |
| O=C(Cn1cnc2c(cnn2-c2ccc(F)cc2)c1=O)N1CCCc2ccccc21 | 0% (inactive) |
| COc1ccc(C(=O)c2coc3ccc(O)c(CN4CCCCC4)c23)cc1 | 0% (inactive) |
| CC1CN(c2nc(-c3ccccc3)nc3ccccc23)CC(C)O1 (stereo not given) | 0% (inactive) |
| O=C1c2ccccc2C(Nc2ccc3c(c2)OCCO3)N1Cc1ccc2c(c1)OCO2 (stereo not given) | 1% (inactive) |
| CCCCCn1c(CN2CCN(c3cccc(Cl)c3)CC2)nc2c1c(=O)n(C)c(=O)n2C | 0% (inactive) |
| Cc1sc2ncnc(Oc3ccc(-n4ccnc4)cc3)c2c1C | 4% (inactive) |
| COC(=O)c1c(NC(=O)CCc2ccc(C)o2)sc(C)c1C | 1% (inactive) |
| CCCC1c2ccc(C)n2CCN1C(=O)Nc1ccccc1Cl (stereo not given) | 1% (inactive) |
| CCCN(CCO)Cc1cccc(Br)c1 | 3% (inactive) |
| CCc1nnc(SCC(=O)NC2CCCCC2)nc1CC | 1% (inactive) |
| CCOC(=O)c1cc2c(=O)n3ccccc3nc2n(Cc2ccccc2)c1=N | 0% (inactive) |
| Cc1nccn1CCCN1C(=O)OC2(CCCCC2)C1(C)O (stereo not given) | 0% (inactive) |
| CCOC(=O)c1sc(NC(=O)COC(=O)Cn2cnc3ccccc32)c(C(=O)OCC)c1C | 3% (inactive) |

| Compound | inhibition |
| --- | --- |
| COCCN(CCOC)C(=O)c1sc2nc(-c3ccccc3)cn2c1C | 0% (inactive) |
| N#C/C(C(=O)NCc1ccco1)=C1/SC(Cc2ccc(F)cc2)C(=O)N1c1ccccc1 (stereo not given) | 0% (inactive) |
| CCn1nnnc1NCc1cccn1C | 5% (inactive) |
| CCCCCc1c(C)nc(N2CCc3ccccc32)[nH]c1=O | 0% (inactive) |
| CCC(=O)N1C(=O)CCN(C(C)=O)c2ccccc21 | 0% (inactive) |
| CC(=O)Nc1ccc(NS(=O)(=O)c2ccc(Cl)c(C(=O)O)c2)cc1 | 1% (inactive) |
| CCn1c(SCC(=O)Nc2cccc(C)c2)nc2c(c1=O)SC(C)C2 (stereo not given) | 1% (inactive) |
| CCCCc1ccc(NC(=O)N[C@H](C(=O)O)C(C)C)cc1 | 1% (inactive) |
| Cc1cccc(-n2ncc3c(NCc4cccnc4)ncnc32)c1 | 7% (inactive) |
| CS(=O)(=O)N(Cc1nc2sc3c(c2c(=O)[nH]1)CCCC3)C1CCCCC1 | 0% (inactive) |
| O=C(Cc1cccs1)NCc1ccc(F)cc1 | 0% (inactive) |
| CSc1ccc(-c2nc(CSCC(=O)N3CCOCC3)c(C)o2)cc1 | 0% (inactive) |
| COCCn1c(SCc2csc(-c3ccccc3)n2)nc2ccccc21 | 5% (inactive) |
| CCOC(=O)N1CCC(Nc2c(-c3ccc(C)cc3)c(=O)c2=O)CC1 | 0% (inactive) |
| COc1ccc(C2CC(c3ccc(OC)cc3)n3nc(N)nc3N2)cc1 (stereo not given) | 0% (inactive) |
| CCn1cnc2sc(C(=O)Nc3ccc4c(c3)OCO4)c(C)c2c1=O | 4% (inactive) |
| CC(O)c1nc2ccccc2n1C1CCCCC1 (stereo not given) | 0% (inactive) |
| Cn1nnc2c(sc3nc(N4CCOCC4)c4c(c32)CCCC4)c1=O | 8% (inactive) |
| Cc1cc(C)c2c(C)nn(C3CCCCC3)c2n1 | 0% (inactive) |
| C=C(C)Cn1c(SCC)nc2ccccc2c1=O | 4% (inactive) |
